High-throughput results (PubChem BioAssay)
The entries come from a sample that favours hits as a whole.
TTR transcr act: TTR transcription activators in neuroblastoma reporter cells, primary screen, cell-based, luminescence, SH-SY5Y, TTR promoter Gaussia luciferase | 100% = recombinant luciferase protein wells | activation, % at 16.7 µM | actives 1.3% (n = 92,000) | AID 1117267, 2014;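 active = activation above the mean of all tested compounds plus 3 SD, cut at about 9.5% in these data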;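 also: cells exposed to compounds for one day before reading; 0% = median of all test compound wells on the plate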
TTR inh HuH7: TTR promoter reporter inhibitors in hepatoma cells, counter-screen for TTR transcription activator project, cell-based, luminescence, HuH7 hepatoma; HuH7 TTR promoter-Gaussia luciferase reporter; shares compounds with TTR transcr act; inhibition, % at 16.7 µM; actives 4% (n = 1,100);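 active = average inhibition above the solvent-only control wells' mean plus 3 SD, cut at about 15% in these data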;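 also: 0% = cells with DMSO only and 100% = cells with inhibitor control FD; inhibitors lower well luminescence so higher value means more inhibition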
TTR up confirm: TTR transcription activators, retest, confirmation, cell-based, luminescence, SH-SY5Y, triplicate | AID 1117280, 2014 | shares compounds with TTR transcr act | 1,100 tested, under 10 active | SHSY5Y TTR promoter Gaussia luciferase; 100% = purified Lucia enzyme wells, no cells | activation, % at 16.7 µM;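 active = mean activation above a set limit taken from the earlier primary screen, cut at about 11% in these data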;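 also: 0% = DMSO-treated cells and 100% = recombinant Lucia luciferase without cells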
* marks the source's active call; other numbers are inactive results.

SMILES | TTR transcr act | others
Nc1ccccc1-c1nnc(-c2ccccc2N)n1N | -1
COc1ccc(-c2c(N)cnc(C(=O)O)c2C)c(OCc2ccccc2)c1OC | 1
CC(C)(C)OC(=O)CNC(=O)c1[nH]cnc1C(=O)NCC(=O)OCc1ccccc1 | 0
CN(Cc1ccccc1)C(=O)OCc1cn(Cc2c(F)cccc2F)nn1 | -1
Fc1cccc(F)c1-c1nc2c(s1)CCc1onc(-c3ccc(Br)cc3)c1-2 | -1
COC(=O)c1ccc(COc2ccc(/C=N/O)cc2)o1 | 2
COc1ccc(S(=O)(=O)CCC(=O)N2CCN(c3ccc(F)cc3)CC2)cc1 | 10* | TTR inh HuH7=-12;TTR up confirm=3
S=c1c2c(nc3nc[nH]n13)CCC2 | 0
COc1ccc(CCNC(=O)c2ccc([N+](=O)[O-])cc2Cl)cc1OC | 26* | TTR inh HuH7=-24;TTR up confirm=1
CCC[C@H]1[C@@H](OC(=O)NCc2ccc(OC)c(OC)c2)CC[C@@]23CCCN2C(=O)CCC[C@@H]13 | 0
CC(=O)N1CCN(CC(=O)Nc2cccc(S(=O)(=O)N3CCCCC3)c2)CC1 | -1
COc1cc(C(=O)NCCCn2ccnc2)cc(OC)c1OC | -1
CCn1cc(/C=N\NC(=O)c2ccccc2Cl)cn1 | 1
CCC[C@H]1[C@@H](OC(=O)NCCc2ccccc2)CC[C@@]23CCCN2C(=O)CCC[C@@H]13 | -2
Cn1cnc(Sc2ncnc3nc[nH]c23)c1[N+](=O)[O-] | 38* | TTR inh HuH7=0;TTR up confirm=0
COc1ccc(OCC(=O)Nc2ccc(S(=O)(=O)N3CCCCC3)cc2)cc1 | -1
C[C@H]1CN([C@@H](C)CO)S(=O)(=O)c2ccc(Br)cc2O[C@@H]1CN(C)C(=O)C1CCOCC1 | 24* | TTR inh HuH7=-8;TTR up confirm=1
CC(=O)CSc1nc2nccnc2[nH]1 | 3
O=C(O)CCc1nn2cc(-c3ccccc3)nc2[nH]c1=O | -1
CC1(C(=O)NCc2ccccc2)CCC(=O)N1C1CC1 (stereo not given) | 1
CCCCn1c(N)c(N(CC(C)C)C(=O)CN2C(=O)NC3(CC(C)CC(C)(C)C3)C2=O)c(=O)[nH]c1=O (stereo not given) | 11* | TTR inh HuH7=-3;TTR up confirm=0
COc1ccc(CCNc2c3ccccc3nc3ccccc23)cc1OC | 11* | TTR inh HuH7=-17;TTR up confirm=14*
Cc1cc2c(NC(=O)Nc3ccc(C(F)(F)F)cc3)cccc2nn1 | 0
O=C(O)CSc1cnc2ccccc2n1 | 8
O=C(Nc1c(C(=O)N2CCOCC2)cnn1-c1ccccc1)c1ccc(F)cc1 | 1
SMILES | TTR transcr act | others
N/C(=N\OC(=O)c1ccc(F)cc1)c1ccccc1 | 0
NC(=O)C1CCN(c2nnnn2-c2ccccc2)CC1 | 10* | TTR inh HuH7=-13;TTR up confirm=-1
CCOc1cc(CNCCCN2CCOCC2)ccc1OCC(=O)NC(C)(C)C | 1
O=C(NCCc1ccccc1)OCc1cn(Cc2ccccc2Cl)nn1 | 1
O=C(N/N=C/C=C/c1ccccc1)c1cc(C2CC2)[nH]n1 | 1
O=C(C1CCN(c2nnnn2-c2ccccc2)CC1)N1CCN(c2ccccc2)CC1 | -1
Cc1c2ccccc2nc2ccccc12 | -2
Cc1sc2c(c1C)C(=O)/C(=C\Nc1ccncc1)S(=O)(=O)N2C | 0
O=C1c2ccccc2C(=O)N1c1nccs1 | 0
Nc1[nH]c2cc(C(F)(F)F)ccc2c1C(=O)NC1CCCCC1 | 1
COC(=O)[C@]12C[C@H](CC(=O)NCC3CCCCC3)C(=O)N(CCc3ccc(OC)c(OC)c3)C1=C[C@H](C(C)C)O[C@@H]2C1CC1 | 3
C[C@H]1CN=C(N(C)C)N1CCc1ccccc1 | 10* | TTR inh HuH7=1;TTR up confirm=2
CN(Cc1ccc(Cl)cc1Cl)C(=O)Cc1ccc(S(=O)(=O)N2CCOCC2)s1 | 20* | TTR inh HuH7=-6;TTR up confirm=-1
O=C(Nc1ccn([C@H]2CC[C@@H](CO)O2)c(=O)n1)c1ccccc1 | 1
C[C@H]1CN([C@@H](C)CO)C(=O)CCCn2cc(nn2)CO[C@@H]1CN(C)S(C)(=O)=O | 3
COc1ncnc2c1ncn2CCCNCC(C)c1ccccc1 (stereo not given) | 0
CCOc1ccc(C(=O)Nc2cccc(C(=O)O)c2C)cc1Cl | 3
O=C(NCc1ccccn1)c1ccc(Cl)cc1Cl | 0
O=C(NNc1nc2ccccc2o1)c1ccccc1 | -1
COC(=O)[C@@]12CCCN1[C@H](c1ccc(SC3CCCCC3)cc1)[C@H]1C(=O)N(C)C(=O)[C@H]12 | -1
COC(=O)[C@]12C[C@H](CC(=O)NCc3ccccc3)C(=O)N(Cc3ccco3)C1=C[C@H](COCc1ccccc1)O[C@@H]2C | 1
CCCNC(=O)c1ccc(N2CCC3(CC2)CC(c2ccccc2)=NO3)c(NC(=O)c2ccco2)c1 | 19* | TTR inh HuH7=19*;TTR up confirm=-2
Cn1ccc2c(-c3ccc(C(=O)O)cc3)cc3c(c21)C1CCC3C1 (stereo not given) | 12* | TTR inh HuH7=-12;TTR up confirm=0
Cc1ccc2c(CN3CCN(c4ccccc4F)CC3)cc(=O)oc2c1 | -1
CCCCn1nc2cc(C(=O)NCCc3cccs3)ccc2c1OCC | -4
SMILES | TTR transcr act | others
CCC[C@H]1[C@H](N)CC[C@@]23CCCN2C(=O)CCC[C@@H]13 | 0
COc1cc(C2(c3ccc(O)c(OC)c3)C(=O)N(C)c3ccc(C)cc32)ccc1O | 1
NC(=O)c1ccccc1-c1noc(-c2ccccc2F)n1 | -2
C[C@@H]1CN([C@@H](C)CO)C(=O)c2cccc(NS(C)(=O)=O)c2O[C@H]1CN(C)Cc1ccc(C(=O)O)cc1 | 5
COc1ccc(CNC(=O)CN(C(=O)CCC(=O)Nc2nccs2)c2cccc(C)c2)cc1 | 0
Oc1cccc(C(Nc2nccs2)c2ccc3cccnc3c2O)c1 (stereo not given) | -1
Cc1ccc(-c2c3c(nc4sc(C(N)=O)c(N)c24)CCCC3)o1 | -1
COc1ccc(-c2cc3c(c4c2ccn4C)C2CCC3C2)cc1 (stereo not given) | -1
COC(=O)[C@]12C[C@H](CC(=O)NCCCCc3ccccc3)C(=O)N(Cc3ccc4c(c3)OCO4)C1=C[C@H](C(C)C)O[C@@H]2C1CC1 | 0
CC1=C(C(=O)Nc2ccccc2C)C(c2ccccc2)NC(=O)N1 (stereo not given) | -1
CCC[C@H]1[C@@H](OC(=O)NC(CC)CC)CC[C@@]23CCCN2C(=O)CCC[C@@H]13 | 1
Cc1nc2c(sc3nc(N4CCOCC4)c4c(c32)CC(C)(C)OC4)c(-c2ccc(Cl)cc2)c1C(=O)O | 7
Nc1ccc(Br)cc1C(=O)O | 2
